Counter-ions that a name gives are not always drawn.
Columns and labels:
Settings in all cases: compound concentration in added solution (µM; 5 µl added to 20 µl cells): 10; 18 h
[1] = test system: HeLa MZ; assay: LBPA endosome anti-LBPA integrated intensity (sum per cell), Z-score; higher = more LBPA staining
Procedure, shortened: (§1)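 The data are Z-scores, normalised in AcuityXpress, of integrated LBPA or filipin intensity in each cell, either whole-cell or restricted to LBPA endosomes. HeLa MZ or A431 cells, 3,500 per well in 20 µl, were seeded onto 5 µl of 10 µM compound solution in duplicate 384-well plates and incubated 18 h. Fixed cells were stained and imaged, with intensities extracted by MetaXpress segmentation.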

[2] = test system: HeLa MZ; assay: whole-cell filipin (free cholesterol) integrated intensity, Z-score; higher = more cholesterol staining
Procedure, shortened: as §1

[3] = test system: HeLa MZ; assay: filipin (cholesterol) integrated intensity within LBPA endosomes, Z-score; higher = more cholesterol in LBPA endosomes
Procedure, shortened: as §1

[4] = test system: A431; assay: LBPA endosome anti-LBPA integrated intensity (sum per cell), Z-score; higher = more LBPA staining
Procedure, shortened: as §1

[5] = test system: A431; assay: whole-cell filipin (free cholesterol) integrated intensity, Z-score; higher = more cholesterol staining
Procedure, shortened: as §1

[6] = test system: A431; assay: filipin (cholesterol) integrated intensity within LBPA endosomes, Z-score; higher = more cholesterol in LBPA endosomes
Procedure, shortened: as §1

Compound | LBPA endosome anti-LBPA integrated intensity (z-score) [1] | whole-cell filipin (z-score) [2] | filipin (z-score) [3] | LBPA endosome anti-LBPA integrated intensity (z-score) [4] | whole-cell filipin (z-score) [5] | filipin (z-score) [6]
COc1ccc(CCN2CCC(Nc3nc4ccccc4n3Cc3ccc(F)cc3)CC2)cc1 [Astemizole] | -0.627 | -1.11 | 2.12 | – | – | –
C[C@]12CCC(=O)C(O)=C1CC[C@@H]1[C@@H]2CC[C@]2(C)C(=O)CC[C@@H]12 [Formestane] | 1.9 | 2.23 | 1.15 | 1.1 | 2.53 | 2.1
CC(=O)O[C@H]1C[C@@H]2CC[C@@H]3[C@H](CC[C@@]4(C)[C@H]3C[C@H]([N+]3(C)CCCCC3)[C@@H]4OC(C)=O)[C@@]2(C)C[C@@H]1[N+]1(C)CCCCC1 [Pancuronium bromide] | -0.744 | -0.166 | -0.532 | -0.551 | 0.0171 | -0.527
C[N+]12CCC(CC1)C(OC(=O)C(O)(c1ccccc1)c1ccccc1)C2 (stereo unspecified) [Clidinium bromide] | -0.195 | -0.644 | -0.364 | -0.478 | -0.441 | -0.455
C[N+](C)(C)CCCCCCCCCC[N+](C)(C)C [Decamethonium bromide] | -1.08 | 0.872 | -0.446 | -0.547 | 0.0371 | -0.372
O=C(CCCN1CCC(n2c(=O)[nH]c3ccccc32)CC1)c1ccc(F)cc1 [Benperidol] | 1.55 | 1.83 | 1.91 | 2.05 | 2.2 | 2.28
C[C@]12CCC(=O)C=C1C=C[C@@H]1[C@@H]2CC[C@@]2(C)[C@H]1CC[C@@]2(O)CCC(=O)O [Canrenoic acid potassium salt] | -1.1 | -1.15 | -0.819 | -0.568 | -1.15 | -0.611
OC(c1ccccc1)(c1ccccc1)C1CCNCC1 [Azacyclonol] | -0.253 | -0.666 | 0.228 | -0.397 | -0.445 | -0.198
CN1[C@@H]2C[C@@H](OC(=O)[C@H](CO)c3ccccc3)C[C@H]1[C@@H]1O[C@@H]12 [Scopolamine hydrochloride] | -0.0951 | 0.118 | -0.0653 | -0.422 | -0.247 | -0.45
C[C@@H]1CN([C@H]2CC[C@](C#N)(c3ccc(F)cc3)CC2)CC[C@]1(C(=O)O)c1ccccc1 [Levocabastine hydrochloride] | -0.243 | -0.189 | -0.461 | -0.412 | -0.194 | -0.388
C[C@]12CC[C@H](O)C[C@@H]1CC[C@@H]1[C@@H]2CC[C@]2(C)C(=O)CC[C@@H]12 [Epiandrosterone] | 0.767 | 2.67 | 1.85 | 1.56 | 2.3 | 2.15
CCn1cc(C(=O)O)c(=O)c2cc3c(cc21)OCO3 [Oxolinic acid] | -0.225 | -0.638 | -0.645 | -0.55 | -0.848 | -0.512
Oc1ccc2c3c1O[C@H]1[C@@H](O)CC[C@@]4(O)[C@@H](C2)N(CC2CCC2)CC[C@]314 [Nalbuphine hydrochloride] | -0.32 | -0.749 | -0.371 | -0.515 | -0.797 | -0.572
CC[C@@H](C(N)=O)N1CCCC1=O [Levetiracetam] | -1.5 | 0.0516 | -0.523 | -0.634 | -0.363 | -0.585
Fc1ccc(C(OCCN2CCN(CCCc3ccccc3)CC2)c2ccc(F)cc2)cc1 | – | – | – | 3.21 | 1.65 | 2.65
CCC1(c2ccc(N)cc2)CCC(=O)NC1=O (stereo unspecified) [Glutethimide, para-amino] | -1.41 | -1 | -0.691 | -0.66 | -1.07 | -0.544
CCNC1(c2cccs2)CCCCC1=O (stereo unspecified) [Tiletamine hydrochloride] | -0.0498 | -0.435 | -0.463 | -0.499 | -0.0108 | -0.475
CCCC(C)C1(CC)C(=O)NC(=O)NC1=O (stereo unspecified) [Pentobarbital] | -1.58 | -0.632 | -0.624 | -0.683 | -0.881 | -0.553
CC[C@@]1([C@@H]2O[C@@H]([C@H]3O[C@@](O)(CO)[C@H](C)C[C@@H]3C)C[C@@H]2C)CC[C@H]([C@]2(C)CC[C@]3(C[C@H](O)[C@@H](C)[C@@H]([C@@H](C)[C@@H](OC)[C@H](C)C(=O)O)O3)O2)O1 [Monensin sodium salt] | -0.505 | -1.99 | 0.206 | – | – | –
CCNCC(O)c1cccc(O)c1 (stereo unspecified) [Etilefrine hydrochloride] | -0.0522 | -0.0907 | -0.466 | -0.181 | 0.485 | -0.374
